Test [1] is described as follows: qHTS assay to identify small molecule antagonists of the sonic hedgehog signaling (Shh) pathway (AID 1259369; calls by dose curve; also: nearly all actives have a fitted effect of over 45% in size; also: potency is read from the fitted curve at half-maximal effect). In short, it runs like this:
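Read-out is luminescence from a firefly luciferase gene controlled by the Gli1 response element, in 3T3Gli1-Luc cells pre-incubated 4hr then exposed to compounds and conditioned medium for 24hr.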
A general note: Quantitative high-throughput screening tests each substance at several concentrations.

The target of test [2] is Estrogen receptor beta (Homo sapiens) (UniProt Q92731). Description: qHTS assay to identify small molecule agonists of the estrogen receptor beta (ER-beta) signaling pathway (AID 1259377; active = well fitted activation curve with a large enough effect in the signal ratio in the repeat runs, not every such curve was filed as active; the % refers to the signal ratio). In short, it runs like this: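 Read-out: beta-lactamase FRET fluorescence. Cell line: ER-beta-UAS-bla HEK293T in 2% charcoal-stripped FBS. Exposure: 16 hr at 37C. Substrate step: 2 h at room temperature.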
Estrogen receptor beta (Homo sapiens), sequence (Q92731 whole entry, looked up): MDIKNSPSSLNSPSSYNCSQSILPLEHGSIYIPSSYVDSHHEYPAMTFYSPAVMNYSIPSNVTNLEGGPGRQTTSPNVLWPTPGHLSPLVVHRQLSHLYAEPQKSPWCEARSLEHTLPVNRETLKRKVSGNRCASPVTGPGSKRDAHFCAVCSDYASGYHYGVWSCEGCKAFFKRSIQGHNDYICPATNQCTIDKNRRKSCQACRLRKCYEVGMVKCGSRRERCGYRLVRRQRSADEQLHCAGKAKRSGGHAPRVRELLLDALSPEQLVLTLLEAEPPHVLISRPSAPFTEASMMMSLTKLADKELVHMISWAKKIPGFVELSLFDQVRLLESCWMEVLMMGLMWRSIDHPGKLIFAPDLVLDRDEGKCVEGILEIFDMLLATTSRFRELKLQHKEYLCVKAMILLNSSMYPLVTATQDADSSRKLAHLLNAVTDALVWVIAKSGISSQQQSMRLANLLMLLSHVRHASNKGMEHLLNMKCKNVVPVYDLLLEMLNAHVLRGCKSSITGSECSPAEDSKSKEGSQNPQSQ

A short description of test [3]: qHTS assay to identify small molecule agonists of the androgen receptor (AR) signaling pathway in the presence of an antagonist - cell viability counter screen (AID 1259379).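 Also: MDA-kb2 human breast cancer cells carrying an MMTV luciferase reporter; series mostly up to about 92 µM; nearly all actives have a fitted effect of over 25% in size.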 An outline of the steps: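 Each compound was tested at 15 concentrations on MDA-kb2 cells in the presence of 3.0uM nilutamide. Viability was measured by CellTiter-Fluor fluorescence after a 16 hr incubation at 37C in a CO2-free atmosphere.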

Test [4] can be described thus: qHTS assay to identify small molecule antagonists of the estrogen receptor beta (ER-beta) signaling pathway - cell viability counter screen (AID 1259382).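 Also: HEK293T cells carrying ER-beta-UAS-bla reporter stimulated with estradiol; series mostly up to about 92 µM; nearly all actives have a fitted effect of over 55% in size.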 An outline of the steps: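 CellTiter-Glo ATP luminescence measured after the LiveBLAzer read in the same wells; ER-beta-UAS-bla HEK293T cells, 16 hr compound treatment with 1nM 17-beta-estradiol agonist at 37C, 5% CO2.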

The target in test [5] is Estrogen receptor (Homo sapiens) (UniProt P03372). The test is described as follows: qHTS assay to identify small molecule agonists of the estrogen receptor alpha (ER-alpha) signaling pathway in the presence of an antagonist (AID 1259383; calls by dose curve; also: top concentration of the series differs between compounds; nearly all actives have a fitted effect of over 15% in size). In short, it runs like this: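 Luminescent ERE-luciferase reporter, VM7Luc4E2 cells (endogenous ER-alpha); 10.0nM ICI-182,780 final; 15-point compound titration; 22hr at 37C; ONE-Glo, 30min RT.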
Estrogen receptor (Homo sapiens), sequence (P03372 whole entry, looked up): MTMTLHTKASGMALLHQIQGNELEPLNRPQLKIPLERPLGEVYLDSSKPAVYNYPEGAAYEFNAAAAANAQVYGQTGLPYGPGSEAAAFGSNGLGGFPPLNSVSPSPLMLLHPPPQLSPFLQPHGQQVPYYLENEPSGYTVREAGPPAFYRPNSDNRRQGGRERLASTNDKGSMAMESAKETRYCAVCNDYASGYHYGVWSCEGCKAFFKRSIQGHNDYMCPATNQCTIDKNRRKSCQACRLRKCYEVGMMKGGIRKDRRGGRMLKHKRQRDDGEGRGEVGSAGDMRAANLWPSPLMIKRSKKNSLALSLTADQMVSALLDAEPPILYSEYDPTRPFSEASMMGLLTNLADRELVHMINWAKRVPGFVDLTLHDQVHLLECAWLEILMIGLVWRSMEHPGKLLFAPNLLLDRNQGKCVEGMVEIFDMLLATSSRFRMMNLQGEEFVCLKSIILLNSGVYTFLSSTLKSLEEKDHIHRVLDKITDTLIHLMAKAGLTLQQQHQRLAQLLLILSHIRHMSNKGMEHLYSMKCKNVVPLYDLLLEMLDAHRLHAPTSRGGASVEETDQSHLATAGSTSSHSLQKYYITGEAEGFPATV

The nature of test [6]: qHTS assay to identify small molecule agonists or antagonists of the thyroid stimulating hormone receptor (TSHR) signaling pathway - wild type cell line counter screen (AID 1259384; calls by dose curve). In short, it runs like this:
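Counter screen in untransfected Hek293: compounds (15-point titration, triplicate) plus phosphodiesterase inhibitor Ro20-1724 added after 18 h plating; 30 min RT. Intracellular cAMP via competitive d2/cryptate immunoassay, 1 h incubation.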

Test [7] addresses Thyrotropin receptor (Homo sapiens) (UniProt P16473). The test is described as follows: qHTS assay to identify small molecule antagonists of the thyroid stimulating hormone receptor (TSHR) signaling pathway (AID 1259385; calls by dose curve; also: nearly all actives have a fitted effect of over 20% in size). In short, it runs like this:
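Antagonist mode: compound-treated TSHR-expressing HEK293 cells were stimulated with 1.5 ng/mL TSH (final) in presence of Ro20-1724 for 30 min at RT. HTRF cAMP detection after 1 h; each compound tested at 15 concentrations, triplicate.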

Test [8] concerns the target Progesterone receptor (Homo sapiens) (UniProt P06401). The test is described as follows: qHTS assay to identify small molecule agonists of the progesterone receptor (PR) signaling pathway (AID 1346784; calls by dose curve; also: nearly all actives have a fitted effect of over 30% in size). An outline of the steps: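 Compounds were tested for PR agonism in HEK 293T cells bearing a beta-lactamase gene under UAS control. Treatment lasted 16 hr at 37C; signal came from fluorescence of a FRET substrate.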

A short description of test [9]: qHTS assay to identify small molecule antagonists of the TGF-beta/Smad signaling pathway - cell viability counter screen (AID 1346824). Also: nearly all actives have a fitted effect of over 50% in size. An outline of the steps:
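Cytotoxicity counter-screen run in the same wells as the beta-lactamase Smad reporter read: CellTiter-Glo luminescence after 30 min at room temperature. HEK 293T SBE-bla cells had 5 hr compound exposure at 37 C with TGF-beta1 (0.25 ng/mL stock).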

A short description of test [10]: qHTS assay to identify small molecule agonists of the TGF-beta/Smad signaling pathway - cell viability counter screen (AID 1346829). Also: top concentration of the series differs between compounds; nearly all actives have a fitted effect of over 45% in size. An outline of the steps:
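Luminescence from CellTiter-Glo, read after a 30 min room-temperature incubation, gives cell viability of SBE-bla HEK 293T cells treated 5 hr with compounds at 37 C.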

The nature of test [11]: qHTS assay to identify small molecule agonists of the TGF-beta/Smad signaling pathway (AID 1346859; active = well fitted activation curve with a large enough effect in the signal ratio in the repeat runs, not every such curve was filed as active; the % refers to the signal ratio; also: series mostly up to about 77 µM). In short, it runs like this: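 Each well held 4,000 SBE-bla HEK 293T cells incubated overnight before compound addition; 5 hr later the cleavable FRET substrate went on for 2 hr at room temperature, and fluorescence was read at two emissions.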
Test [12] deals with Thyrotropin-releasing hormone receptor (Homo sapiens) (UniProt P34981). Description: qHTS assay to identify small molecule antagonists of the thyrotropin-releasing hormone receptor (TRHR) signaling pathway (AID 1346877; active = well fitted inhibition curve with a large enough effect in the repeat runs, not every such curve was filed as active; also: series mostly up to about 51 µM). An outline of the steps: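 Calcium signal in dye-loaded TRHR/HEK293 cells; compounds added 5 min before TRH (1 nM final); fluorescence monitored 3 min at 1 s steps.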
Thyrotropin-releasing hormone receptor (Homo sapiens), sequence (P34981 whole entry, looked up): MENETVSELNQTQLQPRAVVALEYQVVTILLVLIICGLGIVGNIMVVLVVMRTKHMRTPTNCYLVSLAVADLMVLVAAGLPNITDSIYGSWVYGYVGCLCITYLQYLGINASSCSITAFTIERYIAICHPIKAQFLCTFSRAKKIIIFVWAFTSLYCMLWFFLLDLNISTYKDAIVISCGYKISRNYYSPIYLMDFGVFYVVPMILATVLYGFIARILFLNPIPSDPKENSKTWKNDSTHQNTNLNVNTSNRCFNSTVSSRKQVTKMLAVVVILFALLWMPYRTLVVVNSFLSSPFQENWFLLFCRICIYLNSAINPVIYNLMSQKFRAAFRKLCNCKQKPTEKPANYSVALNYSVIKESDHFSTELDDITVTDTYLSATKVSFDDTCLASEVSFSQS

For test [13] the target is unchanged. The test is described as follows: qHTS assay to identify small molecule agonists of the thyrotropin-releasing hormone receptor (TRHR) signaling pathway (AID 1346891; calls by dose curve; also: series mostly up to about 58 µM). An outline of the steps:
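Screening of agonists relied on calcium signalling in HEK293 cells expressing human TRHR: dye loading 2 h at 37 °C preceded compound addition and a 3-min fluorescence time course.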

Test [14] concerns the target Androgen receptor (Homo sapiens) (UniProt P10275). Description: qHTS assay to identify small molecule agonists of the androgen receptor (AR) signaling pathway in the presence of an antagonist (AID 1259381; calls by dose curve; also: nearly all actives have a fitted effect of over 15% in size; also: potency is read from the fitted curve at half-maximal effect). An outline of the steps:
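Plated MDA-kb2 cells (3,000/well) were pre-incubated 5hr, given nilutamide (3.0uM final) or buffer, then dosed with compounds in DMSO at 15 concentrations. Luciferase activity was quantified by luminescence after 16hr at 37C.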

Test [15] in a line: qHTS assay to identify small molecule agonists of the estrogen receptor alpha (ER-alpha) signaling pathway in the presence of an antagonist - cell viability counter screen (AID 1259386).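 Also: series mostly up to about 92 µM; cells exposed to compounds for 22 h at 37 °C before the viability read; nearly all actives have a fitted effect of over 30% in size.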 In short, it runs like this: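 Using estrogen-depleted VM7Luc4E2 cells, the 15-concentration compound series was applied together with 10.0nM ICI-182,780 and incubated 22hr at 37C/5% CO2. Cell viability was then scored by CellTiter-Fluor.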

Test [16] in a line: qHTS assay to identify small molecule agonists of the estrogen receptor beta (ER-beta) signaling pathway - cell viability counter screen (AID 1259380). Also: nearly all actives have a fitted effect of over 30% in size. An outline of the steps: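 Compounds dissolved in DMSO were pin-transferred onto ER-beta-UAS-bla HEK293T cells that had settled 6 hr, and exposure ran 16 hr at 37C. Following the reporter read, CellTiter-Glo luminescence after 30 min at room temperature indicated cytotoxicity.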

Test [17] deals with Progesterone receptor (Homo sapiens) (UniProt P06401). Description: qHTS assay to identify small molecule antagonists of the progesterone receptor (PR) signaling pathway (AID 1346795; active = well fitted inhibition curve with a large enough effect in the signal ratio in the repeat runs, not every such curve was filed as active; the % refers to the signal ratio). An outline of the steps: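 In HEK293T cells bearing the PR-UAS-bla reporter, compound effects on promegestone-driven (1 nM) beta-lactamase expression are assessed after 16 hr using a fluorescent FRET substrate incubated 2 hr at room temperature.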
Progesterone receptor (Homo sapiens), sequence (P06401 whole entry, looked up): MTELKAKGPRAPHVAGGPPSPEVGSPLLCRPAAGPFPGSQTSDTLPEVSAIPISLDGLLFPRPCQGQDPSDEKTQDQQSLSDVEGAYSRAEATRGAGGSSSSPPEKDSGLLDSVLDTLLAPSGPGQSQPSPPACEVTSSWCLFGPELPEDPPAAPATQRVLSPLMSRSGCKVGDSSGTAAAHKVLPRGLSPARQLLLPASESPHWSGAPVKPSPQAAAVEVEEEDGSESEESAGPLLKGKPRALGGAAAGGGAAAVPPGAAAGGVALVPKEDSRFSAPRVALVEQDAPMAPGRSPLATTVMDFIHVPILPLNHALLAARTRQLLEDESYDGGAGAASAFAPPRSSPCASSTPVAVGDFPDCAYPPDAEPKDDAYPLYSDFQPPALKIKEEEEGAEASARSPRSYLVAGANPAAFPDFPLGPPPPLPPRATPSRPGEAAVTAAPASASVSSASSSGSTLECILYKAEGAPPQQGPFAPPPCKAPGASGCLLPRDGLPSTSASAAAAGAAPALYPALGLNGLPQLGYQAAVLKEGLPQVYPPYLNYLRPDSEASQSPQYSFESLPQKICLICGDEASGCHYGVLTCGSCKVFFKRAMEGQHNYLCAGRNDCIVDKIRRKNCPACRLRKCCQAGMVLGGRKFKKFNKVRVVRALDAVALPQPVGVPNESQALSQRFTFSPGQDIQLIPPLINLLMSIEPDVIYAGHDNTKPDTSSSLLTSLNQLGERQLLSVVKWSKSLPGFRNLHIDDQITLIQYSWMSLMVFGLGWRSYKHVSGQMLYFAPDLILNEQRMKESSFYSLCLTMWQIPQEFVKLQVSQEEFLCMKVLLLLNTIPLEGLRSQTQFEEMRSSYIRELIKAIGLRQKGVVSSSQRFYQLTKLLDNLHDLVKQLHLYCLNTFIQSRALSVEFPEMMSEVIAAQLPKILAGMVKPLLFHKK

A short description of test [18]: qHTS assay to identify small molecule antagonists of the progesterone receptor (PR) signaling pathway - cell viability counter screen (AID 1346798). Also: series mostly up to about 92 µM; nearly all actives have a fitted effect of over 50% in size. An outline of the steps: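 Following a 4 hr attachment, PR-UAS-bla HEK293T cells in charcoal-stripped FBS medium were exposed to compounds with R5020 for 16 hr; CellTiter-Glo was added and luminescence read after 30 min at room temperature.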

Test [19] addresses Estrogen receptor beta (Homo sapiens) (UniProt Q92731). The test is described as follows: qHTS assay to identify small molecule antagonists of the estrogen receptor beta (ER-beta) signaling pathway (AID 1259378; active = well fitted inhibition curve with a large enough effect in the signal ratio in the repeat runs, not every such curve was filed as active; the % refers to the signal ratio). In short, it runs like this:
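Antagonist mode: compounds added to beta-lactamase reporter HEK293T ER-beta-UAS cells stimulated with E2 (1nM final), 16 hr at 37C. LiveBLAzer B/G FRET substrate, 2 hours room temperature, fluorescence read-out.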

A short description of test [20]: qHTS assay to identify small molecule agonists of the progesterone receptor (PR) signaling pathway - cell viability counter screen (AID 1346799; calls by dose curve; also: nearly all actives have a fitted effect of over 45% in size). In short, it runs like this:
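Here, 3,000 PR-UAS-bla HEK293T cells per well were treated with compounds for 16 hr after a 6 hr preincubation at 37C and 5% CO2; cell viability is the CellTiter-Glo luminescence signal.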

Each structure is given as a SMILES string. Inconclusive results are not listed. Calls of active or inactive are those of the source. Unless noted, calls follow the shape of the dose curve; as a rule, active = well fitted curve in the direction sought with a large enough effect in the repeat runs; inconclusive = weak or mixed curves; inactive = no such curve, though single readings can be large; an effect the other way counts as inactive or inconclusive.

Androgen receptor (Homo sapiens), sequence (P10275 whole entry, looked up): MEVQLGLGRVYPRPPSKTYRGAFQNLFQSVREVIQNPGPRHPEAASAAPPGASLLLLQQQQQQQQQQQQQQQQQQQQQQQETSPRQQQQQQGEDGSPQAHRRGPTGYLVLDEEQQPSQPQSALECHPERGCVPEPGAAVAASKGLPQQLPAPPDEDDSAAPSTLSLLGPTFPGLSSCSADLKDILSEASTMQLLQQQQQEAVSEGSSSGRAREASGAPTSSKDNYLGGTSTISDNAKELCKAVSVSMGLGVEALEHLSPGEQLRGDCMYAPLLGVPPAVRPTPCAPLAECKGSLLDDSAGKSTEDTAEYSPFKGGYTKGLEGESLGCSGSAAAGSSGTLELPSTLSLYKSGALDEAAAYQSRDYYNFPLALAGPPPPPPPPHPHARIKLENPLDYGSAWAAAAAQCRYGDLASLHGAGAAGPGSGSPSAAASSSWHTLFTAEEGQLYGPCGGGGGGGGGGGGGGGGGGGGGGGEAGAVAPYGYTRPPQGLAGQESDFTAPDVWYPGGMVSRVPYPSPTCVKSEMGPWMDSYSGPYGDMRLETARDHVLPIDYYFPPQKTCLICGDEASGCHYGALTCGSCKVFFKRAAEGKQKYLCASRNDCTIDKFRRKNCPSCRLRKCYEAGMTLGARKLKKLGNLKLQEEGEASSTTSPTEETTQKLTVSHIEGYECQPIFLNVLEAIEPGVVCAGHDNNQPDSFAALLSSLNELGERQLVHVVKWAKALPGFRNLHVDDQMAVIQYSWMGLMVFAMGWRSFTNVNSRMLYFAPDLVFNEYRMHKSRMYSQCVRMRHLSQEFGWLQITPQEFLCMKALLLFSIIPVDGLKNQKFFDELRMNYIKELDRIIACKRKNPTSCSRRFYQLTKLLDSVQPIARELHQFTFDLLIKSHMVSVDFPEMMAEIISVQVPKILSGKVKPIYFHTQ
Thyrotropin receptor (Homo sapiens), sequence (P16473 whole entry, looked up): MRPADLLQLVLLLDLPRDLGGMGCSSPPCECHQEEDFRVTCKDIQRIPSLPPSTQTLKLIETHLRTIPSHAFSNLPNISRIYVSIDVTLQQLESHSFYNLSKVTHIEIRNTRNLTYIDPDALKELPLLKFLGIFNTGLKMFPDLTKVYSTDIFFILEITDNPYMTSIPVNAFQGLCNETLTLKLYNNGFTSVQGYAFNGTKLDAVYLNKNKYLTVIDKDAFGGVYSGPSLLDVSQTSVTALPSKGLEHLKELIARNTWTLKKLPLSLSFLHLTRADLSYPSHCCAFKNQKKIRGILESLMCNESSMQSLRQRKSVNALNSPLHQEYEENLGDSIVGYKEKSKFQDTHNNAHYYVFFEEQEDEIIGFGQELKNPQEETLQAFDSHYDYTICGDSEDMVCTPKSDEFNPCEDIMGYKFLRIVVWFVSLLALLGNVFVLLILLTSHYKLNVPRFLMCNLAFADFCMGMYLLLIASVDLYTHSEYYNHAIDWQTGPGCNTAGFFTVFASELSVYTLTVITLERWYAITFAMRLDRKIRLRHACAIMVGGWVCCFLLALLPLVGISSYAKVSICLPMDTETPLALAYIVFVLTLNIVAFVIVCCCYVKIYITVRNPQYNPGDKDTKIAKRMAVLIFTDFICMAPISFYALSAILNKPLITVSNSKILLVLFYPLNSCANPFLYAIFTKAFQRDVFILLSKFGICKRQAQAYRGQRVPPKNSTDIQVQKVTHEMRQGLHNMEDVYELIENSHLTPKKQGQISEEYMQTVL

In the case of `CCCN(CCC)CCc1c[nH]c2ccccc12`, the Potency in test [1] was 67.7 µM (active). For the same molecule, the Potency result in test [2], in test [3], in test [4], in test [5], in test [7] and in [8] was “inactive” each time. The Potency entry in test [9], in [10], in [12] and in test [13] was “inactive” throughout. For the same molecule, the molecule was called inactive in [6] and in test [11].

For `CCCSP(=O)(OCC)SCCC`, the Potency result in test [1], in test [2], in test [3], in test [4], in test [7] and in test [15] was “inactive” each time. The Potency entry in [8], in test [9], in test [10] and in test [12] was “inactive” throughout. Also, the Potency in [14] was 50.3 µM (active). For the same molecule, the call in test [6] and in test [11] was inactive.

In the case of `Fc1cccc(Cl)c1CCl`, the Potency entry in [1], in test [2], in [3], in test [16], in [4] and in test [7] was “inactive” in each case. Besides, the Potency result in [15], in test [8], in test [17], in [18], in [9] and in test [10] was “inactive” throughout. Besides, the Potency result in test [12] was “inactive”. The call in [6] and in test [11] was inactive.

`CCCN(CC)CC1COC2(CCC(C(C)(C)C)CC2)O1` (stereo unspecified): the Potency entry in [1], in [2], in test [19], in [4], in test [5] and in test [7] was “inactive” throughout. For the same molecule, the Potency result in test [15], in [8], in [9] and in test [10] was “inactive” each time. The molecule was classed as inactive in test [11].

On to `CC(O)C#N` (stereo unspecified), for which the Potency result in test [1], in [2], in test [3], in test [16], in test [14] and in test [4] was “inactive” throughout. Moreover, the Potency result in test [5], in test [7], in [15], in test [8], in [17] and in test [18] was “inactive” each time. Besides, the Potency result in test [20], in test [9], in test [10], in test [12] and in test [13] was “inactive” each time. Further, the call in test [6] and in [11] was inactive.

`N#CNC#N`: the Potency result in test [1], in [2], in test [3], in test [16], in [4] and in test [7] was “inactive” in each case. Besides, the Potency entry in test [15], in [8], in test [18], in test [20], in [9] and in test [10] was “inactive” throughout. Besides, the Potency result in [12] and in test [13] was “inactive” throughout. The molecule was called inactive in test [6] and in [11].

With `N#CCCO`, the Potency entry in [1], in test [2], in [3], in test [16], in [14] and in test [4] was “inactive” in each case. For the same molecule, the Potency entry in test [5], in test [15], in test [8], in [17], in test [18] and in test [20] was “inactive” in each case. Moreover, the Potency result in [9], in test [12] and in test [13] was “inactive” throughout. The result in test [11] was inactive.

As for `COc1ccc(OC)c(CC(C)N)c1` (stereo unspecified), the Potency result in test [1], in [2], in [3], in test [16], in test [4] and in test [5] was “inactive” each time. Moreover, the Potency entry in [7], in [15], in [8], in test [17], in test [18] and in test [20] was “inactive” in each case. The Potency entry in test [9], in [10], in test [12] and in test [13] was “inactive” throughout. Moreover, the molecule was classed as inactive in test [6] and in test [11].

Values taken from PubChem BioAssay (Tox21).
